About 79,000 compounds went through this panel and 15% of them were active in at least one assay; those are over-represented in the sample as a whole. Unmarked numbers belong to inactive results. Activity calls are given as the source filed them. Rule as the data show it: active = growth inhibition above about 70%; inactive = the rest.
Experiments:
[1] = NCI Yeast Anticancer Drug Screen. Data for the rad50 strain (AID 155);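 also: 0% = growth of vehicle-only cultures of the same strain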; conditions: S. cerevisiae rad50 strain growth inhibition; at 50.0 µM; active compounds read high
Summary of the method: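 Readout: growth inhibition relative to vehicle-treated cultures. Compound exposure was carried out in a genetically defined yeast strain deficient in DNA damage repair.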

[2] = NCI Yeast Anticancer Drug Screen. Data for the mec2-1 strain (AID 157); conditions: S. cerevisiae mec2-1 strain, at 50.0 µM, active compounds read high
Summary of the method: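 Cells of the genetically defined mec2-1 yeast strain are incubated with test compound. Inhibition of growth is calculated against vehicle-treated controls.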

[3] = NCI Yeast Anticancer Drug Screen. Data for the sgs1 mgt1 strain (AID 161);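 also: 0% = growth of cultures given vehicle only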; conditions: S. cerevisiae sgs1 mgt1 strain, at 50.0 µM, active compounds read high
Summary of the method: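 Test agents were incubated with a DNA-repair-mutant yeast strain. Growth was then read and compared against vehicle-treated controls.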

[4] = NCI Yeast Anticancer Drug Screen. Data for the cln2 rad14 strain (AID 165);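 also: 0% = growth equal to vehicle treated cultures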; conditions: S. cerevisiae cln2 rad14 strain, at 50.0 µM, active compounds read high
Summary of the method: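 The screen exposed genetically defined yeast (cln2 rad14) to test compounds and scored growth inhibition relative to vehicle-treated controls.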

[5] = NCI Yeast Anticancer Drug Screen. Data for the bub3 strain (AID 167); conditions: S. cerevisiae bub3 mutant strain, at 50.0 µM, active compounds read high
Summary of the method: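 Readout: yeast growth inhibition, expressed relative to vehicle-only wells. The test organism is a mutant strain from a panel with lesions in DNA repair or checkpoint genes.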

[6] = NCI Yeast Anticancer Drug Screen. Data for the mlh1 rad18 strain (AID 175); conditions: S. cerevisiae mlh1 rad18 strain growth inhibition; at 50.0 µM; active compounds read high
Summary of the method: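 Compound-treated yeast growth, normalised to vehicle controls. Strain bears defined DNA repair mutations.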

| Compound | growth inhibition [1] | growth inhibition [2] | growth inhibition [3] | growth inhibition [4] | growth inhibition [5] | growth inhibition [6] |
| --- | --- | --- | --- | --- | --- | --- |
| c1ccc2c(c1)cnc1cc3c(cc12)ncc1ccccc13 | 8.05% | 19.9% | 9.3% | 14.8% | -6.45% | 28.8% |
| CCCC(=O)n1[nH]c(=O)n(-c2ccc(Cl)cc2)c1=O | 5.15% | -12.3% | 19.8% | 3.25% | -2.1% | -10.3% |
| CNC(=O)Nc1ccc(C(=O)O)cc1 | 9.2% | 4.35% | 5.35% | -38.1% | 9.8% | 5.2% |
| CN(C)c1ccc(/C=N\NC(=S)NCCCN2CCN(CCCNC(=S)N/N=C/c3ccc(N(C)C)cc3)CC2)cc1 | 36.1% | 9.4% | 5.45% | 17.6% | 1.5% | 27.2% |
| CC(C)(C)C1=CC(=C(c2ccc(-c3c4nc(c(-c5ccc(C(=C6C=C(C(C)(C)C)C(=O)C(C(C)(C)C)=C6)c6cc(C(C)(C)C)c(O)c(C(C)(C)C)c6)cc5)c5ccc([nH]5)c(-c5ccc(C(=C6C=C(C(C)(C)C)C(=O)C(C(C)(C)C)=C6)c6cc(C(C)(C)C)c(O)c(C(C)(C)C)c6)cc5)c5nc(c(-c6ccc(C(=C7C=C(C(C)(C)C)C(=O)C(C(C)(C)C)=C7)c7cc(C(C)(C)C)c(O)c(C(C)(C)C)c7)cc6)c6ccc3[nH]6)C=C5)C=C4)cc2)c2cc(C(C)(C)C)c(O)c(C(C)(C)C)c2)C=C(C(C)(C)C)C1=O | 4.7% | 2.6% | -1.75% | -38.6% | -3.9% | 14.4% |
| [N-]=[N+]=CC(=O)CCN1C(=O)c2ccccc2C1=O | -9.85% | -0.85% | -4.75% | -3.85% | 1.15% | -1.55% |
| O=CNc1cccc2c(=O)[nH][nH]c(=O)c12 | -21.9% | -46.8% | -56.6% | 18.1% | -26.1% | -39.1% |
| CC(=O)OCC1OC(n2cnc([N+](=O)[O-])c2Br)C(OC(C)=O)C1OC(C)=O (configuration not stated) | 15.1% | 15.4% | 18.8% | 25.5% | 6.05% | 21.8% |
| CC1(C)O[C@@H]2C[C@H]3[C@@H]4C[C@H](F)C5=CC(=O)C=C[C@]5(C)[C@@]4(F)[C@@H](O)C[C@]3(C)[C@]2(C(=O)CO)O1 | -1.8% | -25.6% | 0.25% | -4.75% | -57.8% | -8.35% |
| CCOC(=O)CCC(C(=O)OCC)C(C)C(=O)OCC (configuration not stated) | -25.4% | -19.1% | -25.8% | -11.7% | 4.1% | -15.2% |
| N#CC1(C(N)=O)OC1c1ccccc1Cl (configuration not stated) | -3.1% | -18.1% | 1.3% | -37.3% | -7.1% | -16.9% |
| COC(=O)c1ccc(C(=O)OC)c(N)c1 | 0.95% | 5.4% | -1.85% | -33% | 3.95% | 0.5% |
| CCCCCC(=O)NCCCOC | -20% | 10.8% | -0.35% | -46.4% | -13.7% | -8.9% |
| CC(C)(C)CC(C)(C)c1ccc(OCCOc2ccc(C(=O)Nc3ccc([N+](=O)[O-])cc3)cc2)cc1 | 49.9% | -0.3% | 42.5% | 6% | -5.65% | 22.9% |
| CC(=O)Oc1ccc(=O)[nH]c1 | 1.3% | -11.9% | 2.2% | -18.4% | 2.75% | -48% |
| Nc1nc(N)c(Nc2ccc(Cl)cc2)c(Cl)n1 | 50% | 29.2% | 66.3% | 35.2% | 40.9% | 50.5% |
| CC(=O)COc1cccc2ccccc12 | -1.15% | -3.1% | -2.05% | -36.4% | -23.8% | -2.35% |
| CC(=O)O[C@H]1C[C@]2(C)C(CCC3O[C@@]32C)[C@@]2(CC(c3ccoc3)OC2O)[C@@H]1C (some centres not stated) | -10.8% | -16.1% | -29.9% | -10.1% | -23.1% | -13.2% |
| CCN(CC)CCNc1cc(OC)c(N)c2cccnc12 | 14.2% | 19.9% | -2.7% | -6.75% | 46.6% | 40.4% |

| Compound | growth inhibition [1] | growth inhibition [2] | growth inhibition [3] | growth inhibition [4] | growth inhibition [5] | growth inhibition [6] |
| --- | --- | --- | --- | --- | --- | --- |
| O=C1C(N=Nc2ccccc2)Sc2nc3ccccc3n21 (configuration not stated) | -16.1% | -3.2% | 2.85% | -52% | 4.5% | -9.1% |
| CC1=NC(=O)C(C)(c2ccccc2)N1CCc1ccccc1 (configuration not stated) | -0.05% | 8.4% | -8.75% | -16.9% | -10.6% | -28.6% |
| CCOC(=O)C1=C(C(=O)C(C)(C)C)C(c2ccc([N+](=O)[O-])cc2)C(C(=O)C(C)(C)C)=C(C(=O)OCC)N1 | 31.1% | 21.4% | 9.4% | 27.4% | 6.2% | 14.3% |
| O/N=C/c1ccc(O)c(O)c1 | 16.4% | -7.35% | -4.05% | -0.7% | 10.8% | 4.75% |
| COC(=O)c1cc(=O)c2ccc(Cl)cc2[nH]1 | -8.05% | 4.05% | -10.9% | -14.6% | -18.3% | -25.3% |
| CCOC(=O)C(C(=O)OCC)=C(N)C(Cl)(Cl)Cl | 0.2% | -1.6% | -9.9% | 14.8% | 11.7% | -1.9% |
| CS(=O)(=O)CCCCCCCCCCS(C)(=O)=O | 9.45% | 2.45% | -4.35% | -23.7% | 5% | 4.5% |
| Cc1cccc(C)c1NC(=O)C(=O)CC(=O)c1cccc([N+](=O)[O-])c1 | 45.4% | 11.9% | 2.2% | 24.4% | 19.2% | 40.9% |
| C/C(=N\NC(=S)N1CCN(c2ncccn2)CC1)c1ccccn1 | -2.4% | -7.1% | -6.8% | -21.8% | 9.35% | 4.2% |
| N#Cc1nc[nH]c1C(N)=O | -2.4% | 0.25% | -14.2% | 11.8% | 11% | 6.25% |
| CSc1ccc(NC(=O)Nc2ccccc2C(F)(F)F)cc1 | 2.05% | -3.25% | 18.4% | -9.85% | 34.5% | 27% |
| OC(C/C(=N\Nc1ccccc1)c1ccc(F)cc1)(C(F)(F)F)C(F)(F)F | 98.3% (active) | 98.8% (active) | 98.5% (active) | 97.8% (active) | 98.3% (active) | 98.6% (active) |
| O=C(N=C1[Se]C(=Nc2ccccc2)C(=Nc2ccccc2)N1c1ccccc1)c1ccccc1 | 9.45% | 5.1% | 6.55% | 20.6% | 2.75% | 3.25% |
| CCOC(=O)C1=C(C)N[C@H](c2ccccc2[N+](=O)[O-])N[C@H]1c1ccccc1[N+](=O)[O-] | 22.2% | 19.7% | 19.9% | 7% | 1.45% | 9.25% |
| COc1cc(/C=C2\SC(=S)N(/C=C(/C#N)C(=O)c3ccc4ccccc4c3)C2=O)cc(OC)c1OC | 21.3% | 11.8% | 53.4% | 3.45% | 27.2% | 31.4% |
| CC(=O)[O][Ga]([Cl])[O]C(C)=O | 22.2% | 27.2% | 34.1% | 34.3% | 30.3% | 14.3% |
| CC(C)N(C(=O)C1C2CCC(CC2)C1C(=O)N(C(C)C)C(C)C)C(C)C (configuration not stated) | 2.4% | 17.5% | 11.3% | -0.9% | 27.6% | 20.7% |
| [O-][n+]1onc2c1/C(=N/O)CCC2 | -17.2% | 4.6% | -14.3% | -2.3% | -4.1% | 11.7% |
